Data published in the supplement of paper PMC6555819.

What follows are sequences tested on FXR:RXRa (NR concentration 270 nM, RXRa partner concentration 90 nM) (assay: PBM binding z-score (relative to random genomic background probes); higher = stronger binding; sequences stand for … in GC…GCGATTGACAGCGTAGAATGAAGG).
In short: (§1)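 Antibodies against each partner of ligand-free nuclear receptor dimers (one per run) detected binding on custom Agilent 4×180K protein-binding microarrays after 1 h incubation. The double-stranded probes had 34-nt variable regions carrying direct-repeat seeds, single-nucleotide variants, half-site ablations and random human genomic background sequences. Binding z-scores, from regression-normalized fluorescence, use the random background probes as reference.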

| Sequence | PBM binding z-score |
| --- | --- |
| AATACAGGGTCATCTTAGGCCAGAGTACGCACAG | 7.35 |
| TATCAAAGTTCAAAGGTAACGTAAGTATCCACAC | 6.87 |
| ATCGAAAGGTCCAAGGTGAGTATACCCACCCGAA | 0.219 |
| TACCCTAGGTCATTGGGCCAGTATAGTACGCATC | 4.66 |
| AGAATGGGGTTACCAAAGATCAGGGAAACGCTTG | 3.7 |
| AATACAGGGTGACTAGGCCAGAGTAGGTACGAAT | 0.201 |
| GTTACAGGGTCAAGGCCAGAGTACGCGTATTGAT | 6.43 |
| ATATGTAGGATAGCTGGGGTCATTCAGACTAGGC | 3.09 |
| TACCCTAGGTCATTCAGGGGCCAGTATAGAAAGC | 4.73 |
| CCTACTGGACCAAGGTCATTGATCAGTCAAAGCA | 3.24 |
| AGTCAAAGTTCATCTAGGTAACATAAGATATGCT | 6.39 |
| GCATATAGGTAATACAAGGTCAAAGTCCGATTGT | 3.47 |
| CGTCCAAGGTCAATGCTAGATCAGTGAAAGCATT | 6.47 |
| CCTACTGGGCCATTCAGAGGGCATTGATCATATG | -0.338 |
| CCTACTGGGCCGTTCAGAGGTCATTGATCATATG | 2.45 |
| TGTCAATGTTCAAAGGTAACGTAAGTATCCACAC | 0.202 |
| ATATGTAGGTTATCGGGTCATACAGTTTGCGCAT | 3.18 |
| ATATGTAGGTTACCTGGGGTCATTCAGACTAGGC | 4.89 |
| TAGCCTAGGTCATTCAGGGGCCAGCATAGAAAGC | 4.87 |
| AGTCAAAGTTGAGGACGAGGTAACGTAAAGCACG | 0.359 |

| Sequence | PBM binding z-score |
| --- | --- |
| ACTTACGGCTCAACGAGGTTATAGCACGCGTATA | 0.333 |
| CACACTAGGTCACAGAGGTCAAAGTCCGTGCGTA | 7.16 |
| TCTGCTAGGTCAACGTTGGTCAGCTAATCTGCTA | 3.38 |
| AGAATGAGGTTACTAAAGATCAGGGAAACGCTTG | 1.18 |
| TAGCCTAGGTCATTCAGGGGCAAGTATAGAAAGC | 5.65 |
| CCTTACGGGTCAAGGTTATAGCCCGGGTGGTACG | 5.51 |
| CCTTACGGGTTACTCCAGGTTATAGCATCGGAGT | 2.01 |
| TCTTGTAGATCGATAGAGGTTAAGAAAGTGCGCT | 0.392 |
| CCTTACGGGTCACTCCAGGTCATAGCATCGGAGT | 5.36 |
| ATATGTAGGTTAGCTGAGGTCATTCAGACTAGGC | 5.29 |
| TAGCCTAGTTCATGCGGGCCAGTATAGTGTCGGC | -0.33 |
| CAAAATAGGTCACCGGAAGGTCAAAGTCCGCATG | 7.48 |
| ATCGAAAGGTCGACCAGGTGAGTATACACCGTTT | 4.91 |
| GCTGCTAGGTCAACTGATGGTCATCTAAAGCTCG | 4.19 |
| CCTACTGGGCCAAAGGTGATTGATTCCAATGCTC | -0.0621 |
| CAAACTAGGTCACAGTGGTCAAAGTCCGTGCGTA | 4.01 |
| ATATGTAGTTTATCGGGTCATTCAGTTTGCGCAT | 2.53 |
| CAAACTAGGTCACAAAAGGTCAAAGTCGAATGAC | 7.02 |
| TCTAGTTGGTCTAAGGTCACACACTCGAAATGCG | 4.14 |
| AATACAAGGTCATCGTAGGCCAGAGTACGCACAG | 7.64 |

The sequences below were run on LXRa homodimer (NR concentration 270 nM) in the same assay as above.
In short: as §1

| Sequence | PBM binding z-score |
| --- | --- |
| AATACAGGGTCATCTTAGGCCAGAGTACGCACAG | 2.36 |
| TATCAAAGTTCAAAGGTAACGTAAGTATCCACAC | 6.56 |
| ATCGAAAGGTCCAAGGTGAGTATACCCACCCGAA | -0.213 |
| TACCCTAGGTCATTGGGCCAGTATAGTACGCATC | 8.18 |
| AGAATGGGGTTACCAAAGATCAGGGAAACGCTTG | -0.351 |
| AATACAGGGTGACTAGGCCAGAGTAGGTACGAAT | 0.00715 |
| GTTACAGGGTCAAGGCCAGAGTACGCGTATTGAT | 0.317 |
| ATATGTAGGATAGCTGGGGTCATTCAGACTAGGC | 1.63 |
| TACCCTAGGTCATTCAGGGGCCAGTATAGAAAGC | 8.12 |
| CCTACTGGACCAAGGTCATTGATCAGTCAAAGCA | 1.96 |
| AGTCAAAGTTCATCTAGGTAACATAAGATATGCT | 5.61 |
| GCATATAGGTAATACAAGGTCAAAGTCCGATTGT | 9.94 |
| CGTCCAAGGTCAATGCTAGATCAGTGAAAGCATT | 0.407 |
| CCTACTGGGCCATTCAGAGGGCATTGATCATATG | 0.468 |
| CCTACTGGGCCGTTCAGAGGTCATTGATCATATG | 5.59 |
| TGTCAATGTTCAAAGGTAACGTAAGTATCCACAC | -0.216 |
| ATATGTAGGTTATCGGGTCATACAGTTTGCGCAT | 1.45 |
| ATATGTAGGTTACCTGGGGTCATTCAGACTAGGC | 10.8 |
| TAGCCTAGGTCATTCAGGGGCCAGCATAGAAAGC | 0.45 |
| AGTCAAAGTTGAGGACGAGGTAACGTAAAGCACG | -0.388 |

| Sequence | PBM binding z-score |
| --- | --- |
| ACTTACGGCTCAACGAGGTTATAGCACGCGTATA | 0.28 |
| CACACTAGGTCACAGAGGTCAAAGTCCGTGCGTA | 8.63 |
| TCTGCTAGGTCAACGTTGGTCAGCTAATCTGCTA | -0.139 |
| AGAATGAGGTTACTAAAGATCAGGGAAACGCTTG | 0.111 |
| TAGCCTAGGTCATTCAGGGGCAAGTATAGAAAGC | 2.15 |
| CCTTACGGGTCAAGGTTATAGCCCGGGTGGTACG | 0.231 |
| CCTTACGGGTTACTCCAGGTTATAGCATCGGAGT | 5.38 |
| TCTTGTAGATCGATAGAGGTTAAGAAAGTGCGCT | -0.317 |
| CCTTACGGGTCACTCCAGGTCATAGCATCGGAGT | 7.03 |
| ATATGTAGGTTAGCTGAGGTCATTCAGACTAGGC | 6.24 |
| TAGCCTAGTTCATGCGGGCCAGTATAGTGTCGGC | -0.511 |
| CAAAATAGGTCACCGGAAGGTCAAAGTCCGCATG | 5.46 |
| ATCGAAAGGTCGACCAGGTGAGTATACACCGTTT | 0.21 |
| GCTGCTAGGTCAACTGATGGTCATCTAAAGCTCG | 0.86 |
| CCTACTGGGCCAAAGGTGATTGATTCCAATGCTC | -0.216 |
| CAAACTAGGTCACAGTGGTCAAAGTCCGTGCGTA | 0.593 |
| ATATGTAGTTTATCGGGTCATTCAGTTTGCGCAT | 3.41 |
| CAAACTAGGTCACAAAAGGTCAAAGTCGAATGAC | 7.78 |
| TCTAGTTGGTCTAAGGTCACACACTCGAAATGCG | 2.63 |
| AATACAAGGTCATCGTAGGCCAGAGTACGCACAG | 6.1 |
